The source made the active and inactive calls. How the source made its calls: active means hit-call score of the fitted dose curve at least 0.9, where 1 is the maximum; inactive means score below 0.9.
Read-out: Plasminogen activator inhibitor-1 (PAI1), SERPINE1 (gene 5054)
Test: BSK_MyoF_PAI1: BioMAP Diversity Plus: MyoF Assay for Plasminogen activator inhibitor-1 (PAI1) Biomarker Activity (AID 2284256)
Conditions: primary human lung fibroblasts
Method: BSK_MyoF is a cell-based, multiplexed-readout assay that uses lung fibroblasts, […], with measurements taken at 24 hours after chemical dosing in a microplate: 96-well plate.BSK_MyoF_PAI1 is an assay component measured in the BSK_MyoF assay. It measures PAI-1 antibody related to regulation of gene expression using ELISA technology.Data from the assay component BSK_MyoF_PAI1 was analyzed at the endpoint, BSK_MyoF_PAI1, in the positive analysis fitting direction relative to DMSO as the negative control and baseline of activity. Using a type of binding reporter, gain or loss-of-signal activity can be used to understand protein changes. To generalize the intended target to other relatable targets, this assay endpoint is annotated to the 'cytokine' intended target family, where the subfamily is 'plasmogen activator inhibitor'.
The levels of cell surface (or secreted, indicated by the prefix "s") biomarker endpoints were measured by ELISA. Overt cytotoxicity to cells in confluent adherent cultures (all systems other than the BT system) was assessed by measuring total protein levels using sulforhodamine B (SRB) staining in parallel cultures at the time of biomarker measurements, indicated as SRB endpoints. For proliferation assays for adherent cell types, individual cell types are cultured at sub-confluence and relative cell numbers quantified by SRB staining at time points optimized for each system (48 h: 3C and CASM3C systems; 72 h: BT and HDF3CGF systems; 96 h: SAg system). SRB was performed by staining cells with 0.1% SRB after fixation with 10% TCA and reading wells at 560 nm.Viability and proliferation of PBMC (T cells) was quantified by Alamar Blue reduction for the SAg and BT systems. For PBMC viability (referred to as PBMC Cytotoxicity within the assay endpoint names), cells were plated (75,000/well in a 96-well plate) and then chemical samples added for 1 h before addition of activators, SEB and TSST-1 (20 ng/mL final concentration each). Cells were incubated for 90 h. Then, Alamar Blue (20 uL/well) (Invitrogen, Cat DAL1100) was added for 6 h, and the plates were read with a fluorescence microplate reader at 546/580 nm (excitation/emission). For PBMC proliferation, cells were plated and activated as above but incubated for only 16 h prior to addition of Alamar Blue. Plates were read after 6 h.

SMILES	outcome	AC50
C=CCOCC(O)CCl (configuration not stated)	inactive	
N#[N+]c1ccc2c(S(=O)(=O)[O-])cccc2c1O	inactive	
c1ccc(-c2ccccn2)nc1	inactive	
O=C(Cl)c1cc(C(=O)Cl)cc(C(=O)Cl)c1		39.1 µM (active)
C=CC=CC=CCCCCC	inactive	
O=Nc1ccc(O)cc1	inactive	
S=C(NC1CCCCC1)NC1CCCCC1	inactive	
C/C=C\C/C=C/CCCCCCCCOC(C)=O		20 µM (active)
CCCCNc1ccc(NCCCC)c2c1C(=O)c1ccccc1C2=O	inactive	
COCc1c(C(C)C)nc(C(C)C)c(/C=C/[C@@H](O)C[C@@H](O)CC(=O)O)c1-c1ccc(F)cc1		0.15 µM (active)
CCO[Si](CCCN=C=O)(OCC)OCC	inactive	
CCCCCCCCc1ccc(Nc2ccc(CCCCCCCC)cc2)cc1	inactive	
CCCCC(CC)COC(=O)c1ccccc1O (configuration not stated)	inactive	
CCOc1nc(F)cc2nc(S(=O)(=O)Nc3c(Cl)cccc3C(=O)OC)nn12	inactive	
CC1OC1C1CCC2(C)OC2C1 (configuration not stated)	inactive	
C#CC1(O)CC[C@H]2[C@@H]3CCC4=CCCC[C@@H]4[C@H]3CC[C@@]21C (some centres not stated)		32 µM (active)
c1ccc2c(c1)ccc1ncccc12	inactive	
COc1ccc2nc(N)sc2c1	inactive	
C=CCOc1c(Br)cc(Br)cc1Br		26.6 µM (active)
O=C(Nc1ccccc1SSc1ccccc1NC(=O)c1ccccc1)c1ccccc1	inactive	
C=CC(=O)OCC(Br)CBr (configuration not stated)		7.93 µM (active)
CC(C)(c1cc(Br)c(OCCO)c(Br)c1)c1cc(Br)c(OCCO)c(Br)c1		9.61 µM (active)
O=c1c2ccccc2oc2ccccc12	inactive	
CC(C)C(=O)C(C)C	inactive	
c1ccc2c(c1)ccc1cc3c(ccc4ccccc43)cc12	inactive	
CCCCCCCCCCCCCCCC[N+](C)(C)CC		2.65 µM (active)
CCCCC/C=C\C/C=C\CCCCCCCC(=O)OC	inactive	

— PubChem BioAssay (EPA / NIEHS)
